# In all, about 290,000 compounds went through this assay and about 890 (0.31%) were called active. No stated cut-off is given here; in the data, active means inhibition mostly above about 52% (no sharp cut-off); inactive means mostly below about 76%. Many of the other results were omitted from the sample, so actives are more common in it than they were.
# Assay: inhibitors of HIV fusion peptide binding, primary screen, biochemical, uHTS, fluorescence dequenching (AID 1986)
# Conditions: cell-free peptide binding, 30 min, stronger effect = higher value
# [1] = measured here: repeat confirmation average inhibition, at 18.6 µM
SMILES,inhibition (at 20 µM),inhibition [1]
Cc1ccc(C(=O)NCC(c2ccc(F)cc2)N2CCOCC2)cc1 (stereo not drawn),-1.6% (inactive),
COc1ccc(NC(=O)c2ccsc2NC(C)=O)cc1,-0.1% (inactive),
CC(C)(C)NC(=O)CSc1ccc(C(C)(C)C)cc1,-2.2% (inactive),
CC1(C)CC(=O)C2=C(C1)N(c1ccc(F)cc1)C(=O)C2(NC(=O)c1ccccc1)C(F)(F)F (stereo not drawn),-0.9% (inactive),
COc1cc(/C=C2\C(=O)NN(c3ccc(C)cc3)C2=O)cc([N+](=O)[O-])c1O,38% (inactive),
O=C(CNC(=O)c1ccco1)OCC(=O)c1ccc([N+](=O)[O-])cc1,-0.7% (inactive),
COC(=O)C(=Cc1ccc(-c2ccsc2C(=O)OC)o1)C(=O)OC,-1% (inactive),
Cc1ccc(N2C(=O)[C@@H]3C(C(=O)CN4C(=O)c5ccccc5C4=O)=NN[C@@H]3C2=O)c(C)c1,-2.5% (inactive),
O=C1N/C(=N\S(=O)(=O)Cc2ccccc2)S/C1=C/c1cc([N+](=O)[O-])ccc1O,69.6% (active),
CCOC(=O)C1=C(C)NC(=O)NC1c1ccc(OCC(=O)OC)c(OC)c1 (stereo not drawn),-0.4% (inactive),
Cn1c(=O)oc2cc(S(=O)(=O)NCc3ccc(F)cc3)ccc21,8.5% (inactive),
O=C(Nc1cccc(S(=O)(=O)N2CCCCC2)c1)c1ccccc1NS(=O)(=O)c1ccc(F)cc1,58% (inactive),26%
O=C(O)C(c1ccccc1)N1C(=O)/C(=C\c2ccc(-c3ccc(Br)cc3)o2)SC1=S (stereo not drawn),143% (inactive),
CC(=O)Nc1ccc(S(=O)(=O)/N=C2/NC(=O)/C(=C\c3ccco3)S2)cc1,41.2% (inactive),
COC(=O)Cn1ncc(N2C3CC(CC(C)(C)C3)C2C)c(Cl)c1=O (stereo not drawn),1.1% (inactive),
COCCN(C(=O)Nc1ccc(OC)cc1OC)C1CCN(C(C)C)CC1,-0.7% (inactive),
Cc1onc(-c2c(Cl)cccc2Cl)c1C(=O)Nc1nccs1,-1% (inactive),
CC(C)(C)c1ccc(NC(=S)NCCc2ccccn2)cc1,-0.5% (inactive),
CC1=C(C#N)c2nc(N)c(C#N)c(C)c2/C1=C\c1ccc(C)cc1,15.6% (inactive),
Cc1nn(-c2ccccc2)c(N2CCCC2)c1/C=N/Nc1ccc(S(=O)(=O)Nc2ccccc2)cc1[N+](=O)[O-],-3.9% (inactive),
O=C(NCc1ccccc1Cl)NCc1ccccc1Cl,1% (inactive),
Cc1ccc(S(=O)(=O)CCSc2cccc(C(=O)Nc3ccccc3C(=O)O)c2)cc1,51.2% (active),

SMILES,inhibition (at 20 µM),inhibition [1]
CCN1CCN(c2cc(N3CCN(C(=O)c4ccco4)CC3)c3c4c(onc24)-c2ccccc2C3=O)CC1,10.6% (inactive),
COc1ccc2nc(C)cc(NCc3ccc(F)cc3)c2c1,65.2% (active),53%
Cc1ccc(C(=O)O)cc1-c1ccc(/C=C2\SC(=O)N(CC(=O)Nc3ccccc3)C2=O)o1,59.6% (active),
CCCCN(C)CCNC(=O)c1ccc(Cn2c(=S)[nH]c3ccc(Br)cc3c2=O)cc1,-3.1% (inactive),
O=C(OCc1cncs1)c1cccs1,0% (inactive),
O=C1N/C(=C/c2ccc(N3CCCC3)cc2)C(=O)N1c1ccccc1,4.9% (inactive),
Cc1cc2ccccn2c1C(=O)c1ccc(N/N=C/c2ccc(C(=O)O)cc2)c([N+](=O)[O-])c1,52.9% (active),
Cc1ccc(C)n1C(Cc1ccccc1)C(=O)O (stereo not drawn),67.3% (active),
Cc1cc[n+](-c2[nH]c(=O)sc2/C=N/N=C(\[O-])c2ccccc2)cc1,10.5% (inactive),
O=C1/C(=C\c2ccco2)CCC/C1=C\c1ccco1,69.6% (inactive),3.2%
CN(C)c1cccc(NC(=O)c2cccc3ccccc23)c1,-1.2% (inactive),
Cc1ccccc1-n1cc(CNCc2c(C(=O)N(C)C)nc3ccc(Cl)cn23)cn1,-1.3% (inactive),
CC(C)OCCCNC(=O)NC12CC3CC(CC(C3)C1)C2,1.1% (inactive),
COCCCNC(=O)c1ccc(CS(=O)(=O)c2cccc(C(F)(F)F)c2)o1,-1.7% (inactive),
CCOc1ccc(-n2c(C)cc(/C=C3/C(=N)N4C(=NC3=O)SN=C4S(C)(=O)=O)c2C)cc1,66.6% (active),
CCc1cccc(NC(=O)CN(C)S(=O)(=O)c2cccs2)c1,27.6% (inactive),
CC1=C(C#N)C(=O)NC(=O)/C1=C/c1ccc(-c2ccc(S(N)(=O)=O)cc2)o1,46.5% (inactive),
COc1ccc(S(=O)(=O)/N=C2/NC(=O)/C(=C\c3cc(OC)c(OC)cc3[N+](=O)[O-])S2)cc1,27.4% (inactive),
CSCC(C)N1CCC(Oc2cccc(C(=O)NCc3ccccn3)c2)CC1 (stereo not drawn),17% (inactive),
Cc1c(Cc2ccccc2)sc(NC(=O)/C=C/c2cccc3ccccc23)c1C(N)=O,3.6% (inactive),
COC(=O)C1=C(C)N(C)C(=O)NC1c1c(OC)ccc2ccccc12 (stereo not drawn),-0.6% (inactive),
O=C(CCCN1C(=O)/C(=C/c2ccccc2)SC1=S)Nc1ccc(C(=O)O)c(O)c1,60.7% (inactive),40.5%

# Reference: PubChem BioAssay AID1986 (Sanford-Burnham Center for Chemical Genomics, 2009)
